We go through one molecule from the supplement of paper PMC8728848.

This excerpt belongs to a sample that is enriched for the strongest signals.

What all share (test): glycan array binding signal (z-score within array); higher = stronger binding
Common to all, as to details: glycan notation: IUPAC condensed, linker removed

Test [1] has as its target Fuc(a1-2)Gal(b1-3)GlcNAc. The essentials:
(§1)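 Glycan array binding is given as a within-array Z-score, which can be read as non-binding when negative. The arrays, 3228 of them, came from the Consortium for Functional Glycomics database and were retained only where the protein sequence was available. Z-scores were averaged across arrays of the same protein sequence at different concentrations or buffers and across linkers.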

Test [2] has as its target Fuc(a1-2)Gal(b1-3)GlcNAc(b1-3)[Gal(b1-4)GlcNAc(b1-6)]Gal(b1-4)Glc. The method, boiled down: as §1
Test [3] concerns the target Fuc(a1-2)Gal(b1-3)[Fuc(a1-4)]GlcNAc. The essentials:
as §1

The target in test [4] is Fuc(a1-2)Gal(b1-3)[Fuc(a1-4)]GlcNAc(b1-2)Man(a1-3)[Fuc(a1-2)Gal(b1-3)[Fuc(a1-4)]GlcNAc(b1-2)Man(a1-6)]Man(b1-4)GlcNAc(b1-4)[Fuc(a1-6)]GlcNAc(b1-4)[Fuc(a1-6)]GlcNAc. The essentials:
as §1

Test [5] has as its target Fuc(a1-2)Gal(b1-3)[Fuc(a1-4)]GlcNAc(b1-3)[Fuc(a1-3)[Gal(b1-4)]GlcNAc(b1-6)]Gal(b1-4)Glc. The essentials:
as §1

Test [6] has as its target Fuc(a1-2)Gal(b1-4)GlcNAc(b1-2)Man. The essentials:
as §1

Test [7] concerns the target Fuc(a1-2)Gal(b1-4)GlcNAc(b1-3)Gal(b1-4)GlcNAc(b1-2)Man(a1-3)[Fuc(a1-2)Gal(b1-4)GlcNAc(b1-3)Gal(b1-4)GlcNAc(b1-2)Man(a1-6)]Man(b1-4)GlcNAc(b1-4)GlcNAc. The essentials: as §1
Test [8] deals with Fuc(a1-2)[Gal(a1-3)]Gal(b1-4)GlcNAc(b1-3)GalNAc. The method, boiled down:
as §1

Test [9] deals with Fuc(a1-2)[GalNAc(a1-3)]Gal. The method, boiled down:
as §1

Test [10] deals with Fuc(a1-2)[GalNAc(a1-3)]Gal(b1-3)GalNAc(a1-3)[Fuc(a1-2)]Gal(b1-4)GlcNAc. The method, boiled down: as §1
Test [11] concerns the target Fuc(a1-2)[GalNAc(a1-3)]Gal(b1-3)GlcNAc. The method, boiled down:
as §1

Test [12] deals with Fuc(a1-2)[GalNAc(a1-3)]Gal(b1-3)GlcNAc(b1-3)GalNAc. The method, boiled down:
as §1

In test [13] the target is Fuc(a1-2)[GalNAc(a1-3)]Gal(b1-4)[Fuc(a1-3)]GlcNAc(b1-3)GalNAc. The essentials: as §1
Test [14] concerns the target Fuc(a1-3)[Gal3S(b1-4)]GlcNAc. The essentials: as §1
Test [15] addresses Gal(a1-4)Gal(b1-3)GlcNAc(b1-2)Man(a1-3)[Gal(a1-4)Gal(b1-3)GlcNAc(b1-2)Man(a1-6)]Man(b1-4)GlcNAc(b1-4)GlcNAc. The essentials:
as §1

Test [16] has as its target Gal(b1-3)GlcNAc(b1-3)Gal(b1-4)GlcNAc(b1-2)Man(a1-3)[Gal(b1-3)GlcNAc(b1-3)Gal(b1-4)GlcNAc(b1-2)Man(a1-6)]Man(b1-4)GlcNAc(b1-4)GlcNAc. The essentials: as §1
Test [17] has as its target Gal(b1-3)[Fuc(a1-4)]GlcNAc(b1-6)GalNAc. The method, boiled down:
as §1

Test [18] deals with Gal(b1-4)GalNAc(a1-3)[Fuc(a1-2)]Gal(b1-4)GlcNAc. The method, boiled down:
as §1

In test [19] the target is Gal(b1-4)GlcNAc(b1-2)[Gal(b1-4)GlcNAc(b1-6)]Man(a1-6)[Gal(b1-4)GlcNAc(b1-2)Man(a1-3)]Man(b1-4)GlcNAc(b1-4)[Fuc(a1-6)]GlcNAc. The method, boiled down:
as §1

In test [20] the target is Gal(b1-4)GlcNAc(b1-3)Gal(b1-4)GlcNAc(b1-2)Man(a1-3)[Gal(b1-4)GlcNAc(b1-3)Gal(b1-4)GlcNAc(b1-2)Man(a1-6)]Man(b1-4)GlcNAc(b1-4)[Fuc(a1-6)]GlcNAc. The essentials:
as §1

In test [21] the target is Gal(b1-4)GlcNAc(b1-3)Gal(b1-4)GlcNAc(b1-3)Gal(b1-4)GlcNAc(b1-2)Man(a1-3)[Gal(b1-4)GlcNAc(b1-3)Gal(b1-4)GlcNAc(b1-3)Gal(b1-4)GlcNAc(b1-2)Man(a1-6)]Man(b1-4)GlcNAc(b1-4)[Fuc(a1-6)]GlcNAc. The essentials:
as §1

Test [22] addresses Gal(b1-4)GlcNAc(b1-3)Gal(b1-4)GlcNAc(b1-3)Gal(b1-4)GlcNAc(b1-3)Gal(b1-4)GlcNAc(b1-2)Man(a1-3)[Gal(b1-4)GlcNAc(b1-3)Gal(b1-4)GlcNAc(b1-3)Gal(b1-4)GlcNAc(b1-3)Gal(b1-4)GlcNAc(b1-2)Man(a1-6)]Man(b1-4)GlcNAc(b1-4)[Fuc(a1-6)]GlcNAc. The essentials:
as §1

Test [23] concerns the target Gal(b1-4)GlcNAc(b1-3)Gal(b1-4)GlcNAc(b1-3)Gal(b1-4)GlcNAc(b1-3)Gal(b1-4)GlcNAc(b1-3)Gal(b1-4)GlcNAc(b1-2)Man(a1-3)[Gal(b1-4)GlcNAc(b1-3)Gal(b1-4)GlcNAc(b1-3)Gal(b1-4)GlcNAc(b1-3)Gal(b1-4)GlcNAc(b1-3)Gal(b1-4)GlcNAc(b1-2)Man(a1-6)]Man(b1-4)GlcNAc(b1-4)GlcNAc. The method, boiled down: as §1

B1: SJCP1084 (Schistosoma japonicum) (protein)
chain: MRIINLVIISTALLLINLLQTKSQANGEDTKNGTPDDPGLTKSTELKVEVQALLKDKKTNMRVKWNENLLDNTKPEYHNLRDEACELLLQIVRSVVPLSQDDGECKDVTFTKYVVGTKDGAVNVKLTITFKDSVAINQKPMDLKLKLENDFKNLQSESTLKATKPTFTVKVEKRLIPISKPQTTPPTTAKNDASKENVGDIGGEDSTVPTAAPATAASANEEKDEGDKDNKDSQHPNVLTSNVNDRNLIIALVALMILAIGVALTAAVKQR
With B1, the “glycan array binding signal (z-score)” value in test [1] was 0.181; in test [2], -0.827; in test [3], 0.425; in test [4], -0.159; in [5], -0.831; in test [6], 1.24. The “glycan array binding signal (z-score)” value in test [7] is 4.99; in test [8], -0.455; in test [9] it was 0.405; in test [10], -0.717; in test [11] it was 0.643; in test [12], 2.68. Further, the “glycan array binding signal (z-score)” value in test [13] was -0.545; in [14], -1.01; in test [15], 3.06; in test [16], 0.617; in test [17], -0.381; in [18], -0.495. The “glycan array binding signal (z-score)” value came to 2.77 in test [19]; 4.14 in [20]; 3.35 in [21]; 3.73 in test [22]; 4.37 in test [23].
